In PubChem BioAssay AID1159580 (chemical genetic matrix, 2015):
“And” between values parts separate entries of the source, which are not always exact repeats. Identical values can stand only once. Among all 5,500 compounds or so, about 2,000 (36%) were called active. Not shown: some 18% with an inconclusive outcome. Rule as the data show it: active = normalized growth mostly below about 0.91 (no sharp cut-off); inconclusive = no clear call, values can overlap the other calls; inactive = mostly above about 0.92. This is one part of the list.

Test: chemical genetic growth profiling, strain panel (AID 1159580);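 also: tested at 20 µM; growth read once vehicle control cultures reached saturation at 30 °C; 1 = growth at the plate median or of vehicle wells; lower values mean less growth of the strain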
Details: S. cerevisiae deletion strains, growth OD

Measured: normalized growth

Oc1ccc(Cl)cc1
inactive: locus YAL013W, strain DEP1, stronger effect = lower value 0.992 | locus YAL021C, strain ccr4, stronger effect = lower value 1.01 | locus YAL026C, strain drs2, stronger effect = lower value 1.03 | locus YAL030W, strain snc1, stronger effect = lower value 1.01 | locus YBL061C, strain skt5, stronger effect = lower value 1.01 | locus YBR009C, strain hhf1, stronger effect = lower value 1.01 | locus YBR021W, strain FUR4, stronger effect = lower value 0.971 | locus YBR023C, strain chs3, stronger effect = lower value 1.01 | locus YBR171W, strain sec66, stronger effect = lower value 1.02 | locus YBR229C, strain ROT2, stronger effect = lower value 0.986 | locus YBR231C, strain swc5, stronger effect = lower value 1 | locus YBR279W, strain paf1, stronger effect = lower value 1.01 | locus YCL011C, strain gbp2, stronger effect = lower value 1.01 | locus YCL016C, strain dcc1, stronger effect = lower value 1.02 | locus YCL029C, strain bik1, stronger effect = lower value 0.976 | locus YCL061C, strain MRC1, stronger effect = lower value 1.02 | locus YCL069W, strain vba3, stronger effect = lower value 1.01 | locus YCR088W, strain abp1, stronger effect = lower value 1.01 | locus YDL005C, strain med2, stronger effect = lower value 1.01 | locus YDL035C, strain GPR1, stronger effect = lower value 0.987 | locus YDL040C, strain nat1, stronger effect = lower value 1.01 | locus YDL074C, strain BRE1, stronger effect = lower value 1.01 | locus YDL101C, strain DUN1, stronger effect = lower value 0.985 | locus YDL134C, strain PPH21, stronger effect = lower value 0.975 | locus YDL185W, strain tfp1, stronger effect = lower value 0.98 | locus YDL192W, strain arf1, stronger effect = lower value 0.977 | locus YDR001C, strain nth1, stronger effect = lower value 1.01 | locus YDR069C, strain doa4, stronger effect = lower value 0.992 | locus YDR101C, strain arx1, stronger effect = lower value 0.973 | locus YDR137W, strain rgp1, stronger effect = lower value 1.04 | locus YDR159W, strain sac3, stronger effect = lower value 0.981 | locus YDR162C, strain NBP2, stronger effect = lower value 0.995 | locus YDR195W, strain ref2 1.02 | locus YDR297W, strain sur2, stronger effect = lower value 1.01 | locus YDR318W, strain mcm21, stronger effect = lower value 0.977 | locus YDR334W, strain swr1, stronger effect = lower value 1.01 | locus YDR335W, strain msn5, stronger effect = lower value 1 | locus YDR388W, stronger effect = lower value 0.962 | locus YDR392W, strain spt3, stronger effect = lower value 0.956 | locus YDR502C, strain sam2, stronger effect = lower value 0.979 | locus YEL003W, strain gim4, stronger effect = lower value 1.01 | locus YEL037C, strain rad23, stronger effect = lower value 1.01 | locus YEL061C, strain CIN8 (second series), stronger effect = lower value 1.01 | locus YEL061C, strain CIN8, stronger effect = lower value 0.993 | locus YER015W, strain faa2, stronger effect = lower value 1.01 | locus YER016W, strain bim1, stronger effect = lower value 0.997 | locus YER110C, stronger effect = lower value 0.973 | locus YER111C, strain swi4, stronger effect = lower value 1.01 | locus YER155C, strain BEM2 (second series), stronger effect = lower value 1.02 | locus YER155C, strain BEM2, stronger effect = lower value 0.987 | locus YER167W, strain BCK2, stronger effect = lower value 0.984 | locus YFR010W, strain ubp6, stronger effect = lower value 1 | locus YGL078C, strain dbp3, stronger effect = lower value 0.978 | locus YGL086W, strain mad1, stronger effect = lower value 1 | locus YGL167C, strain pmr1, stronger effect = lower value 1 | locus YGL173C, strain kem1, stronger effect = lower value 1 | locus YGL227W, strain vid30, stronger effect = lower value 1.01 | locus YGL240W, strain doc1, stronger effect = lower value 1 | locus YGL248W, strain PDE1, stronger effect = lower value 0.991 | locus YGL253W, strain hxk2, stronger effect = lower value 1.02 | locus YGR135W, strain pre9, stronger effect = lower value 0.978 | locus YGR229C, strain SMI1, stronger effect = lower value 0.996 | locus YGR252W, strain gcn5, stronger effect = lower value 1.05 | locus YHR013C, strain ard1, stronger effect = lower value 1.03 | locus YHR027C, strain rpn1, stronger effect = lower value 1.01 | locus YHR030C, strain SLT2, stronger effect = lower value 0.99 and 0.965 | locus YHR079C, strain IRE1 (second series), stronger effect = lower value 0.966 | locus YHR079C, strain IRE1, stronger effect = lower value 0.966 | locus YHR094C, strain hxt1, stronger effect = lower value 0.974 | locus YHR129C, strain ARP1, stronger effect = lower value 0.998 | locus YHR142W, strain chs7, stronger effect = lower value 1.02 | locus YHR200W, strain rpn10, stronger effect = lower value 0.98 | locus YIL066C, strain RNR3, stronger effect = lower value 0.992 | locus YIL073C, strain SPO22, stronger effect = lower value 0.942 | locus YIL125W, strain kgd1, stronger effect = lower value 0.975 | locus YIR030C, strain dcg1, stronger effect = lower value 0.98 | locus YJL092W, strain hpr5, stronger effect = lower value 1.02 | locus YJL095W, strain BCK1 (second series), stronger effect = lower value 1.01 | locus YJL095W, strain BCK1, stronger effect = lower value 1.01 and 0.962 | locus YJL115W, strain asf1, stronger effect = lower value 1.02 | locus YJL129C, strain trk1, stronger effect = lower value 0.99 | locus YJL134W, strain LCB3, stronger effect = lower value 0.991 | locus YJL154C, strain vps35, stronger effect = lower value 1.01 | locus YJL164C, strain tpk1, stronger effect = lower value 1 | locus YJL166W, strain qcr8, stronger effect = lower value 1.02 | locus YJL168C, strain set2, stronger effect = lower value 0.978 | locus YJL187C, strain SWE1 (second series), stronger effect = lower value 0.986 | locus YJL187C, strain SWE1, stronger effect = lower value 1.02 | locus YJR043C, strain POL32, stronger effect = lower value 1 | locus YJR066W, strain TOR1, stronger effect = lower value 0.934
